Molecules are shown by their SMILES. Activity calls are given as the source filed them. How the calls were made is not given here.

A short description of this test: HepG2 cell cytotoxicity, dose response, cytotoxicity control, dry powder samples (AID 1035472). The following applies: HepG2 viability, ATP luminescence (CellTiter-Glo), 72 h; series mostly up to 100 µM. (In general: In ATP-based viability assays light output follows the ATP content of the culture.)

Regarding `Cn1c(NC(=O)c2ccccc2)nc2c3cnccc3ccc21`, the result was inactive.
